About 2,000 (36%) of roughly 5,500 compounds were called active. About 18% were inconclusive and are not listed. Cut-off read from the data, not from the text of the source: active = normalized growth mostly below about 0.91 (no sharp cut-off); inconclusive = no clear call, values can overlap the other calls; inactive = mostly above about 0.92. Some of the results follow.
Assay: chemical genetic growth profiling, strain panel (AID 1159580);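 note: tested at 20 µM; growth read once vehicle control cultures reached saturation at 30 °C; 1 = growth at the plate median or of vehicle wells; lower values mean less growth of the strain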
Conditions: S. cerevisiae deletion strains, growth OD

Measured: normalized growth

COC(=O)[C@@H](N)CCCN=C(N)N[N+](=O)[O-]
inactive: locus YAL013W, strain DEP1, active compounds read low 0.999 | locus YAL040C, strain CLN3, active compounds read low 1 | locus YCL061C, strain MRC1 (second series), active compounds read low 1 | locus YDR150W, strain NUM1, active compounds read low 1.01 | locus YDR363W, strain ESC2, active compounds read low 1.01 | locus YER002W, strain NOP16, active compounds read low 0.991 | locus YGR078C, strain PAC10, active compounds read low 1.01 | locus YMR307W, strain GAS1, active compounds read low 0.986 | locus YNL175C, strain NOP13, active compounds read low 1 | locus YNL197C, strain WHI3, active compounds read low 0.994 | locus YNL224C, strain SQS1, active compounds read low 1 | locus YNL322C, strain KRE1, active compounds read low 1.02 | locus YOR083W, strain WHI5 (second series), active compounds read low 1
